Only some compounds are listed: those with a hit (about 3.5% of all), similar ones and a draw of the others.
FBW7 act – FBW7 E3 ligase activators, primary screen, biochemical, AlphaScreen, human; F-box/WD repeat-containing protein 7 (Homo sapiens), Q969H0; AlphaScreen FBW7–phospho-cyclin E peptide binding, activator screen; normalized activity (activation), % at 26.1 µM; 0.13% of 650,000 active; AID 1259310, 2017; in the data active means normalized activity above about 1.9%;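 further: purified mutant Fbw7 with reduced substrate affinity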
TEAD-YAP block – TEAD-YAP interaction inhibition, primary screen, TEAD-YAP interaction inhibitor project, luminescence, HEK-TIYL cells; TEAD-Gal4/YAP UAS-luciferase luminescence; inhibition, % at 9.12 µM; 1.4% of 640,000 active; in the data active means inhibition above about 32%;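 further: 0% = median of test compound wells and 100% = reference inhibitor wells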
GPR151 ag – activators of human GPR151, primary screen, cell-based, PathHunter beta-arrestin, luminescence; PathHunter beta-arrestin GPR151 cells; activation, % at 11.2 µM; 1% of 650,000 active; AID 1508602, 2020; in the data active means activation above about 4.9%;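 further: 0% = median of compound wells and 100% = cells with positive control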
Target sequence (Q8TDV0 whole entry, looked up): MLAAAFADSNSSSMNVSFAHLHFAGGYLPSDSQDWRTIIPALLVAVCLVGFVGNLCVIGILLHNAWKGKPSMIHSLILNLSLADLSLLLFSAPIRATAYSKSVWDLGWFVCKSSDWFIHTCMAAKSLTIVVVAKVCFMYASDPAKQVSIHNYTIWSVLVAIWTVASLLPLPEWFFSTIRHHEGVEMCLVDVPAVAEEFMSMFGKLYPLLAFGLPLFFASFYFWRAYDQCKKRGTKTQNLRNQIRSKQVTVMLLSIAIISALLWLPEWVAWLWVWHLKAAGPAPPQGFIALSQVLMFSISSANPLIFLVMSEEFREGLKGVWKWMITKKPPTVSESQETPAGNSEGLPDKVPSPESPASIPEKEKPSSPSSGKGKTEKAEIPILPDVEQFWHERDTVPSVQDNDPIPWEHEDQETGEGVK
MITF inh – MITF inhibitors, primary screen, biochemical, AlphaScreen, human; 0.91% of 650,000 active; inhibition, % at 2.6 µM; AlphaScreen MITF homodimerization, bead proximity signal; AID 1259374, 2018; in the data active means inhibition above about 50%;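 further: 0% = vehicle wells with protein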
MITF confirm – MITF inhibitors, retest of hits, confirmation, biochemical, AlphaScreen, triplicate | inhibition, % at 2.6 µM | shares compounds with MITF inh | AlphaScreen MITF homodimerization, biotin/His-MITF beads | 16% of 4,700 active | AID 1259372, 2018;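 active means inhibition above a cutoff derived from the DMSO control wells, cut at about 28% in these data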;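 further: 0% = MITF dimer wells with DMSO only; inhibitors lower the bead chemiluminescence by keeping MITF from dimerizing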
AlphaScreen intf2 – AlphaScreen optical interference compounds, counter-screen for MITF inhibitor project, biochemical, triplicate; shares compounds with MITF inh; LysRS AlphaScreen counterscreen, signal interference; inhibition, % at 2.6 µM; 7.6% of 4,700 active; AID 1259376, 2018;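 active means inhibition above a cutoff derived from the DMSO control wells, cut at about 30% in these data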
The depositor's hits bear a star.

For O=C(Nc1cccc(-c2ccc(N3CCCCCC3)nn2)c1)c1cccs1 the results were FBW7 act -0.2, TEAD-YAP block -41.5, GPR151 ag -0.6 and MITF inh -6.3.
C/C(=N\N=c1/sc2ccccc2n1C)c1ccc(N2CCOCC2)cc1 was read as FBW7 act 0.1, TEAD-YAP block -8.3, GPR151 ag 2.7 and MITF inh -6.1.
`COc1cc(C)ccc1OCCOCCN1CC(C)OC(C)C1` (centres undefined) gave FBW7 act -0.2, TEAD-YAP block 4.1, GPR151 ag 1.1, MITF inh 56.5*, MITF confirm 3.9 and AlphaScreen intf2 16.4.
`COc1ccc(COC(=O)C2=C(C)NC(=O)NC2c2ccc(C)cc2)cc1` (centres undefined) gave FBW7 act 0.1, TEAD-YAP block 21.9, GPR151 ag -0.5 and MITF inh -8.2.
COC(=O)C1=C(C)N(C)C(=O)/C1=C\c1ccc(OCC(=O)Nc2ccccc2Cl)cc1 was read as FBW7 act 0.3, TEAD-YAP block 4.9, GPR151 ag 1.2 and MITF inh 12.6.
Screening CN(C)CCCN1C(=O)C(=O)/C(=C(\O)c2ccccc2)C1c1ccco1 (centres undefined) returned FBW7 act 0.4, TEAD-YAP block -1.4, GPR151 ag -0.4, MITF inh 75.2*, MITF confirm -3.6 and AlphaScreen intf2 -11.9.
Cc1[nH]c(=O)[nH]c1C(=O)CCCCC(=O)OCC(=O)Nc1ccccc1[N+](=O)[O-] was read as FBW7 act -1.1, TEAD-YAP block 8.6, GPR151 ag -0.3, MITF inh 113.3*, MITF confirm 114.7* and AlphaScreen intf2 92.8*.
CCn1c(C)nc2cc(CO)ccc21 was read as FBW7 act 0.4, TEAD-YAP block -6.1, GPR151 ag 1.1 and MITF inh 9.6.
CC1(c2ccc3c(c2)OCCO3)NC(=O)N(CN2CCN(c3ccccc3)CC2)C1=O (centres undefined) was read as FBW7 act -0.6, TEAD-YAP block 12.5, GPR151 ag 1.2 and MITF inh -9.3.
Screening COc1cc(CN2CCN(Cc3ccccc3C)CC2)cc(OC)c1O returned FBW7 act -0.2, TEAD-YAP block -5.3, GPR151 ag -0.9, MITF inh 58.6*, MITF confirm -8.0 and AlphaScreen intf2 -0.7.
Screening CCc1nc2c(sc3cccc(F)c32)c(=O)n1CC(=O)NCc1ccc(Cl)cc1 returned FBW7 act 0.3, TEAD-YAP block -4.3, GPR151 ag -0.5, MITF inh 54.6*, MITF confirm -5.0 and AlphaScreen intf2 -5.3.
`CCOc1cc(/C=C2\C(=O)N(CC)C(C)=C2C(=O)OC)ccc1O` gave FBW7 act -0.1, TEAD-YAP block -1.9, GPR151 ag -1.4 and MITF inh 10.8.
Screening CCC(C)c1ccccc1OCCNCCOC (centres undefined) returned FBW7 act -0.1, TEAD-YAP block -1.6, GPR151 ag -2.4 and MITF inh 46.3.
For O=C(Nc1cccc(O)c1)c1cc2n(n1)C(C(F)(F)F)CC(c1ccc(Cl)cc1)N2 (centres undefined) the results were FBW7 act 0.0, TEAD-YAP block 0.4, GPR151 ag 3.1 and MITF inh -5.9.
`c1ccc(N2CCN(C3CCN(Cc4ccncc4)CC3)CC2)cc1` gave FBW7 act 0.2, TEAD-YAP block 8.7, GPR151 ag -0.3, MITF inh 74.9*, MITF confirm 10.1 and AlphaScreen intf2 17.1.
CCOC(=O)N1CCC(N2C(=O)c3ccccc3C2Nc2ccccc2C(=O)OC)CC1 (centres undefined) was read as FBW7 act -0.1, TEAD-YAP block 2.0, GPR151 ag -1.3, MITF inh 61.8*, MITF confirm 2.6 and AlphaScreen intf2 13.0.
COc1cccc(C(=O)N2CCN(Cc3ccccc3C(F)(F)F)CC2)c1 was read as FBW7 act -0.1, TEAD-YAP block -9.2, GPR151 ag 0.6, MITF inh 71.0*, MITF confirm 11.7 and AlphaScreen intf2 10.9.
CC1=NN(c2ccc(C)cc2)C(=O)/C1=C\N(C)C was read as FBW7 act 0.0, TEAD-YAP block -4.8, GPR151 ag -1.6 and MITF inh 1.4.

Screening data: PubChem, The Scripps Research Institute Molecular Screening Center
